Experimental findings from PubChem BioAssay (EPA / NIEHS) are described below.

Results filed as inconclusive are left out. Calls of active or inactive are those of the source. Rule for the calls: active = hit-call score of the fitted dose curve at least 0.9, where 1 is the maximum; inconclusive = response in the unintended direction; inactive = score below 0.9.

In this test the target is Glycogen synthase kinase-3 beta (Homo sapiens) (UniProt P49841). The test is described as follows: NVS_ENZ_hGSK3b: NovaScreen (NVS) Enzymatic Assay for human Glycogen Synthase Kinase-3 beta (GSK3b) (AID 2283165). Here is the method: NVS_ENZ_hGSK3b is a biochemical, single-readout assay that uses extracted gene-proteins in a cell-free assay. Measurements were taken 1 hour after chemical dosing in a 384-well plate.NVS_ENZ_hGSK3b is one of one assay component(s) measured or calculated from the NVS_ENZ_hGSK3b assay. It is designed to make measurements of enzyme activity, a form of enzyme reporter, as detected with fluorescence intensity signals by Fluorescence and electrophoretic mobility shift technology.Data from the assay component NVS_ENZ_hGSK3b was analyzed into 1 assay endpoint. This assay endpoint, NVS_ENZ_hGSK3b, was analyzed in the positive analysis fitting direction relative to DMSO as the negative control and baseline of activity. Using a type of enzyme reporter, loss-of-signal activity can be used to understand changes in the enzymatic activity as they relate to the gene GSK3B. Furthermore, this assay endpoint can be referred to as a primary readout, because this assay has produced multiple assay endpoints where this one serves a enzymatic activity function. To generalize the intended target to other relatable targets, this assay endpoint is annotated to the kinase intended target family, where the subfamily is serine/threonine kinase.
Chain of Glycogen synthase kinase-3 beta (Homo sapiens) (P49841 whole entry, looked up): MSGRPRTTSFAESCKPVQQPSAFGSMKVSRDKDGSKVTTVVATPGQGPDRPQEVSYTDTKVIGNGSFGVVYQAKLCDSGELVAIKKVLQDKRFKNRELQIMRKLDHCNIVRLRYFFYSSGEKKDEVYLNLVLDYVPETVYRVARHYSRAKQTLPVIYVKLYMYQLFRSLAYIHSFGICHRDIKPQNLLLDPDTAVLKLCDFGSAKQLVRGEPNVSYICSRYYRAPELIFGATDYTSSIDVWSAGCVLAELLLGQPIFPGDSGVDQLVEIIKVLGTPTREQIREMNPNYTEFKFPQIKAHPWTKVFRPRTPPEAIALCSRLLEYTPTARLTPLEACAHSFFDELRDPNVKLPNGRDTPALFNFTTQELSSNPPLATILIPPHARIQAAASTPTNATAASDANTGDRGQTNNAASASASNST
Binding assays used specific radioligands (tritiated, iodinated) with non-radioactive competitive displacement ligands in agonist or antagonist protocols (as indicated) and various reference compounds and inhibitors to titrate specific binding to receptors and transporters. Most enzyme assays (CYPs, kinases, phosphatases, proteases, HDACs) used recombinant protein and specific substrates (fluorescence mostly, some colorimetric and radioactive) and inhibitors, followed by a biochemical separation of substrate and product. All assays for the biochemical HTS were initially run in duplicate at a single concentration (10 uM for CYP450 assays and 25 uM for all others). Assay-chemical combinations meeting a pre-defined threshold (e.g., 30% inhibition and other criteria defined below) were then run in singleton concentration-response format with maximum concentration of 20 uM for CYPs and 50 uM for all others. Each assay was run with positive and negative controls, and concurrent controls on every plate. The follow-up (secondary) screen tested active chemical-pairs in concentration series, as well as a few additional assays not tested in the primary screen, some selected negative inactives, and several cases re-run in the concentration series for confirmatory purposes.
Turning to `S=c1[nH]c2ccccc2s1`, the molecule was classed as inactive.
To `Oc1ccc(O)cc1` belongs “inactive”; to `COC(=O)CCCC(=O)OC`, “inactive”.
In the case of `Nc1nc(=S)c2[nH]cnc2[nH]1`, the molecule was called inactive.
For `CC(C)c1cccc(C(C)C)c1NC(=O)NS(=O)(=O)c1cc(C(C)(C)O)co1` the value was “inactive”; for `O=NO`, “inactive”.
Turning to `C/C=C/c1ccc(OC)cc1`, the molecule was called inactive.
For `O=C(O)CN(CC(=O)O)CC(=O)O` the value was “inactive”; for `CCc1cc(C2=C(C(=O)O)N(c3ccccc3C(F)(F)F)S(=O)(=O)c3ccccc32)cc2c1OCO2`, “inactive”; for `COc1ccc(OC(F)(F)F)cc1CN[C@H]1CCCN[C@H]1c1ccccc1`, “inactive”.
As for `O=C(Oc1ccccc1)c1cccc(C(=O)Oc2ccccc2)c1`, the molecule was called inactive.
To `CN(C)C(=O)NC1(c2ccccc2)CCN(CCC[C@]2(c3ccc(Cl)c(Cl)c3)CCCN(C(=O)c3ccccc3)C2)CC1` belongs “inactive”; to `O=C1OC(c2ccc(O)cc2)(c2ccc(O)cc2)c2ccccc21`, “inactive”; to `NC1CCCCC1`, “inactive”.
For `CCCC(=O)O` the value was “inactive”; for `Cc1occc(=O)c1O`, “inactive”; for `CCOCCOCCO`, “inactive”.
On to `C=CCc1ccc(OC)c(OC)c1`, for which the call was inactive.
To `CC1(C)C(=O)NC(=O)N1CO` belongs “inactive”; to `c1ccc2occc2c1`, “inactive”.
